Out of some 48,000 compounds screened, about 13,000 (27%) showed an effect of 50% or more. The list shows a part of the results.
System: Wolbachia pipientis
Test: Anti-Wolbachia Cell-Based Screen
Format: functional
Parameters: scale not given: in the data most compounds retested in dose-response had high values
Conditions: 5 µM

SMILES	Percent Effect
CS(=O)(=O)N1C[C@@H]2CC[C@H](C1)N(C(=O)Cn1ccc3ccccc31)C2	-4.366%
COc1ccc(OCC(=O)NS(=O)(=O)c2ccc(Cl)s2)cc1	9.961%
Cc1cc(Nc2nc(C)cc(C)n2)cc(C2CCCN2)n1 (stereo unspecified)	104%
Cc1nc(-c2noc3ccc(C(=O)NCCN(C)C)cc23)co1	-5.984%
CCc1cnc(N2CC3(CCN(C(=O)c4ccoc4)C3)C2)nc1	-9.292%
Cc1ccc(-c2cn3c(n2)CO[C@@H](CNCc2nccn2C)C3)cc1	-11.82%
Cc1ccc(Cl)cc1N1CCC(CNC(=O)CC(F)(F)F)C1 (stereo unspecified)	-9.569%
COC(=O)CSc1nnc(CCNC(=O)OC(C)(C)C)o1	120.8%
CN(Cc1ccncc1)C1CCC[C@@H]2CN(c3ncccn3)C[C@H]12 (stereo partly specified)	-7.905%
CN1CC(c2ccccc2)CC2(CCN(CC(=O)N(C)C)CC2)C1 (stereo unspecified)	-1.357%
O=C(O)Cn1nc(-c2ccccc2F)ccc1=O	139.2%
Cc1cncc(C2CCCN2CC(N)=O)n1 (stereo unspecified)	143.4%
CCOCCCNC(=O)c1nc2c(s1)CCCN2c1ccc(C)nn1.O=C(O)C(F)(F)F	-5.598%
COC1CCCN(Cc2nc(Cc3ccccc3F)no2)C1 (stereo unspecified)	-1.199%
O=C(Cc1cccnc1)N1CCC2(CC1)CCN(C1CCOCC1)CC2.O=C(O)C(F)(F)F.O=C(O)C(F)(F)F	1.334%
COCCCNc1nccc(-c2c[nH][nH]c2=O)n1	1.466%
O=C(c1cccn1-c1ccc2c(c1)OCCO2)N1CCCC1	97.35%
O=C(N[C@@H]1CN(Cc2ccc3c(c2)OCO3)[C@@H]2CCCO[C@@H]21)C1CC1	-19.8%
CN(C)CC(=O)N1Cc2cc(-c3cc[nH]n3)ccc2C1c1cnco1 (stereo unspecified)	-12.12%
CN(C)C(=O)[C@H]1CCS(=O)(=O)[C@@H]2CN(c3ncccn3)C[C@H]12	99.37%
Cn1ncc2c1C(COCC1CC1)CN(S(=O)(=O)C1CC1)C2 (stereo unspecified)	-3.815%
CCN(CC)C(=O)c1cc(-c2cccc(Cl)c2)no1	-14.84%
O[C@@H]1CN(c2nc3ccccc3s2)CC[C@H]1c1ccc2c(c1)OCO2	110.1%
c1cnc2[nH]c(C3CCCC3)c(CN3CCOCC3)c2c1	96.59%
CC(=O)N1C[C@H](NC(=O)c2ccnc(N)c2)[C@@H](C(C)C)C1	-4.113%
O=C1CN(C(=O)c2cccc(C(F)(F)F)c2)CC(O)CN1CC1CC1 (stereo unspecified)	100.3%

SMILES	Percent Effect
CC(C)(C#N)C(=O)Nc1nccn1Cc1ccc(Br)cc1	-2.576%
CC(C)OCCC1CCCCN1S(=O)(=O)c1cnn(C)c1 (stereo unspecified)	-6.246%
CCOc1cccc2c1OCC(C(=O)NS(=O)(=O)c1ccc(Cl)cc1)=C2	-2.637%
O=C(c1cnc2n1CCCC2)N1CCCC1	17.49%
Cc1cc(N2CCCN(Cc3ccc(C)o3)CC2)ccn1	-3.581%
O=C(c1cnc(-c2ncccn2)s1)N1CCCC1Cn1cccn1 (stereo unspecified)	93.22%
CN(C)C(=O)N[C@@H]1CN(S(C)(=O)=O)[C@@H]2CCCO[C@@H]21	-12.16%
CCc1ccc(CN2CCN(c3ccc(C(N)=O)cn3)CC2)nc1	17.95%
Cc1cccc(CN2CCC(c3nnsc3S(C)(=O)=O)CC2)c1	168.1%
CCC(C)(NCC(=O)OC)c1nc(C)cs1 (stereo unspecified)	4.251%
Cc1ccc(N2CCCN(C(=O)C3(C#N)CCCCC3)CC2)nn1	12.99%
CC(C)N1Cc2c(C(=O)N3CCN(C)CC3)nn(C)c2C1	107%
CC(C)n1ccnc1CN1CCCN(C(=O)c2cc(Cl)c[nH]2)CC1	1.928%
O=C(O)C(F)(F)F.O=C(O)C(F)(F)F.c1cncc(C2COC3(CCN(Cc4ccsc4)CC3)C2)c1 (stereo unspecified)	104.8%
CCN(Cc1ccc(C)o1)C(=O)C(C)n1ccnc1C(C)C (stereo unspecified)	103.3%
CCC(CO)N(Cc1ccco1)C(=O)c1cccnc1NC (stereo unspecified)	-5.429%
Cc1csc([C@@H]2C[C@@H]3CCN(Cc4cnn(C)c4)C[C@H]3O2)n1	-7.419%
COCCOCC(=O)N(C)Cc1ccc(OCc2cccs2)cc1	0.8009%
COc1ccc(Cl)cc1CNCCCn1ccnc1	10.95%
COC(=O)c1oc(CNC(C)(C)c2ccc3c(c2)OCCO3)cc1C	-6.562%
Cc1oc(-c2ccco2)nc1CC(=O)N1CCC(CCO)C1 (stereo unspecified)	7.972%
CCC(C)NS(=O)(=O)Cc1cccc(NC(=O)c2cc[nH]c2C)c1 (stereo unspecified)	3.733%
COCCN1CC[C@@H]2O[C@H](COCc3csc(C)n3)CC[C@@H]21.O=C(O)C(F)(F)F	5.526%
Cc1nc(CN2CCOC(Cn3cncn3)C2)nc2ccccc12 (stereo unspecified)	-10.51%
CCCN(CCO)C(=O)C1CCC(=O)N(Cc2ccc(Cl)cc2)C1 (stereo unspecified)	-2.566%
